# Reference: PubChem BioAssay AID492993 (Johns Hopkins Ion Channel Center, 2010)
# Screen size: about 4,900 compounds; about 200 (4.1%) were called active.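 Rule for the calls: active = thallium signal drop more than 5 SD beyond the mean of the no-compound control wells, seen in both duplicate plates; inactive = the rest.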 Only a sample is shown.
# Target: Inward rectifier potassium channel 2 (Mus musculus) (UniProt P35561)
# Assay: off-target Kir2.1 potassium flux block – cell-based, HEK293, thallium flux, selectivity assay for KCNK9 modulator project, confirmation (AID 492993);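 for inhibition: signal is fluorescence rise after thallium addition divided by baseline fluorescence; plate controls were assay buffer only for no effect and full block by chlorpromazine control for full effect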
# Settings: Kir2.1 cells, FluxOR thallium flux fluorescence, at 10 µM; hits give high values
# Inward rectifier potassium channel 2 (Mus musculus), sequence (P35561 whole entry, looked up): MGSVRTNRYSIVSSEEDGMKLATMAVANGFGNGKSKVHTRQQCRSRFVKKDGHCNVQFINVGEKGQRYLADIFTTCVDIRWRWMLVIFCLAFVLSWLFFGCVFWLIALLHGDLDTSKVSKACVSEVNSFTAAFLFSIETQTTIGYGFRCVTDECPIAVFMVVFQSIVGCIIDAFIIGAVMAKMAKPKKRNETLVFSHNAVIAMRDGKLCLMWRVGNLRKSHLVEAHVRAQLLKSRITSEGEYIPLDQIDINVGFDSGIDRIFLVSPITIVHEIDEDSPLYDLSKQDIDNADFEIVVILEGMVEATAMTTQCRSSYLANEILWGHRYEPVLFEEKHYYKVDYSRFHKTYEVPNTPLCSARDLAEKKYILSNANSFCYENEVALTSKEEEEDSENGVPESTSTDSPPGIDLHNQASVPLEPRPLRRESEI
row,SMILES,inhibition
1,Cc1nc(N2CCN(c3ccccn3)CC2)c2c(C)c(C(=O)Nc3ccc(F)c(Cl)c3)sc2n1,inactive
2,COc1ccc(-c2oc(/N=C/N3CCCC3)c(C#N)c2-c2ccc(OC)cc2)cc1,inactive
3,Cc1cccc(NC(=O)CN2CCCN(S(=O)(=O)c3ccc(Br)s3)CC2)c1,inactive
4,Cc1cccc(C(=O)Nc2ccccc2N2CCN(c3ccc(F)cc3)CC2)c1,inactive
5,O=C(COC(=O)/C(=C/c1cccs1)c1cccs1)NCc1ccccc1Cl,inactive
6,COc1cc(C(CCN2CCN(c3ccccc3)CC2)c2c(OC)cc(OC)c3ccc(=O)oc23)cc(OC)c1OC (centres undefined),inactive
7,CCCCCC(O)c1cccc(OCc2ccc3ccccc3n2)c1 (centres undefined),70.5% (active)
8,COc1ccc(C(=O)C2CCCN(Cc3ccc4nonc4c3)C2)c(C)c1 (centres undefined),inactive
9,CCOc1ccc(C(C)C)cc1S(=O)(=O)n1nc(C)cc1C,inactive
10,N#Cc1nc(Cc2cccc3ccccc23)oc1NCc1ccc2c(c1)OCO2,51% (active)
11,Cn1nc(-c2ccccc2)c(CSc2cccc(Cl)c2)c1Cl,inactive
12,O=C1c2ccccc2C2=Nc3ccccc3SC(c3ccccc3F)C12 (centres undefined),inactive
13,CN(CCC(=O)Nc1cc(S(=O)(=O)N(C)C)ccc1Cl)CC(=O)Nc1ccc(F)cc1,inactive
14,COc1ccccc1C(c1nnnn1C(C)(C)C)N1CCN(Cc2ccccc2)CC1 (centres undefined),inactive
15,COC(=O)c1cc(NC2c3ccccc3C(=O)N2c2ccc(Cl)cn2)cc(C(=O)OC)c1 (centres undefined),inactive
16,Cc1ccc2c(c1)N(C(=O)CCC(=O)N1CCc3ccccc3C1)CCO2,inactive
17,O=C(NC1Cc2ccccc2C1)c1cc(COc2cccc(C(F)(F)F)c2)on1,inactive
18,COc1ccccc1NC(=O)CSc1nc2sc(C)c(C)c2c(=O)n1Cc1ccco1,inactive
19,CC(C)C(=O)Nc1cccc(NC(=S)NC(=O)C(c2ccccc2)c2ccccc2)c1,inactive
20,CCOc1ccccc1NC(=O)C12CC3CC(C1)CC(c1ccc(C)cc1)(C3)C2,inactive
21,Cc1ccc(OCc2cc(C(=O)N(C)CCc3ccccc3)no2)cc1C,inactive
22,O=C(NCCc1ccccc1)c1ccc2c(c1)N(Cc1ccccc1)CCS2,inactive

row,SMILES,inhibition
1,CCOc1ccc2[nH]c(=O)c(CN(Cc3nnnn3CCc3ccccc3)CC3CCCO3)cc2c1 (centres undefined),inactive
2,C=CCN(N=Nc1cccc([N+](=O)[O-])c1)c1cccc([N+](=O)[O-])c1,inactive
3,Cc1[nH][nH]c(=O)c1C(c1ccc(-c2ccc(Cl)cc2)o1)c1c(C)[nH][nH]c1=O,38% (active)
4,O=C(Cc1ccccc1)n1nc(-c2ccccc2)nc1NCc1ccco1,inactive
5,COc1cccc(COC(=O)C2CCN(S(=O)(=O)c3ccc(Cl)cc3)CC2)c1OC,inactive
6,COc1ccc(-c2noc(CSc3ccc(C)cc3)n2)cc1,inactive
7,Cc1ccc(CN(N=Nc2nonc2N)c2nonc2N)c(C)c1,inactive
8,CCCCOC(=O)CCCc1ccc([N+](=O)[O-])cc1[N+](=O)[O-],inactive
9,O=C(Nc1nnc(SCc2ccc(Cl)cc2Cl)s1)C1COc2ccccc2O1 (centres undefined),inactive
10,Cc1ccc(C(=O)c2c(NC(=O)c3ccccc3)sc(C)c2C)cc1,inactive
11,O=C(NCc1ccccc1)C1=C[C@@H](C2CCCCC2)C[C@@H](OCc2ccc(CO)cc2)O1,inactive
12,CCc1ccccc1NC(=O)/C(=C/c1ccccc1)c1ccccc1,inactive
13,COc1ccc(-c2nc(CCNC(=O)c3ccc(Br)o3)cs2)cc1,inactive
14,O=C(NNc1ccccc1Cl)C(O)(c1cccc(C(F)(F)F)c1)c1cccc(C(F)(F)F)c1,inactive
15,Cc1ccc(OS(=O)(=O)c2ccc(-c3csc(C)n3)s2)c(C)c1,inactive
16,COc1cccc2cc(C(C)N(CCCN3CCOCC3)C(=O)Nc3ccc(Cl)cc3)oc12 (centres undefined),inactive
17,COc1cccc(CN(C)C(=O)CC23CC4CC(CC(C4)C2)C3)c1OC,inactive
18,CCCN1C(=O)C(Cc2nc3ccccc3c(=O)n2-c2ccccc2)c2cc(C)ccc21 (centres undefined),inactive
19,CN(C)c1ccc(C(CNC(=O)c2ccc(F)cc2)c2c[nH]c3ccccc23)cc1 (centres undefined),inactive
20,Cc1cc(Oc2ccc(Cl)cc2)nc(SCC(=O)c2ccccc2)n1,inactive
21,Cc1cc(Cl)ccc1C(=O)C1CCCN(C(=O)CCN2CCCO2)C1 (centres undefined),inactive
22,CCN(C(=O)COc1ccc(C(=O)c2ccccc2)cc1)c1ccccc1,inactive
